Data taken from PubChem BioAssay AID743048 (Broad Institute, 2013).
Potency and affinity values are given separately. Active and inactive are the calls of the source. No rule for the calls is given here.

target: Paired box protein Pax-2 (Homo sapiens) (UniProt Q02962); test: PAX2 cell-based inhibition, dose response, selectivity assay for PAX8 inhibitor project, plate reader, dry powder samples (AID 743048); conditions: Pax2 cell-based reporter; series mostly up to 50 µM
Sequence (Q02962 whole entry, looked up): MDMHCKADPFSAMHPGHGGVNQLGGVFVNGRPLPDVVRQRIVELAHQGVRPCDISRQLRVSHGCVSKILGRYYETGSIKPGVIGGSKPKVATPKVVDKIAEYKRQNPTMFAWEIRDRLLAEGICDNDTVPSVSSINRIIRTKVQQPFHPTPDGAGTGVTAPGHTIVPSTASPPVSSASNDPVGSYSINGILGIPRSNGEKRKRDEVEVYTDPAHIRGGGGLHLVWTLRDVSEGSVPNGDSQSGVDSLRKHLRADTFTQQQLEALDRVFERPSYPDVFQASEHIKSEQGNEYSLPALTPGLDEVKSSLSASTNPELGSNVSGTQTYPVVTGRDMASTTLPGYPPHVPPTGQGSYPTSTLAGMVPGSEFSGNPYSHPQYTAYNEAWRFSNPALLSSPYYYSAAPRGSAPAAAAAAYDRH

outcome, inactive:
O=C1/C(=C/c2cccc(Br)c2)SC(=S)N1CCC(=O)N(CCO)c1ccccc1, COc1cccc2sc(N(CCCN(C)C)C(=O)CCS(=O)(=O)c3ccccc3)nc12, O=C(CCCN1C(=O)/C(=C\c2cccc(Br)c2)SC1=S)Nc1cccnc1
